aSyn 5UTR act: Activators via SNCA 5'UTR binding, MLPCN | activity score, % (tested at 7.5 µM), hits read low | alpha-synuclein 5'UTR reporter, activators screen | AID 1814, 2009 | actives 7.1% (n = 300,000); in the data active means activity score below about -60%
Active calls of the source: *. Not all results are given here.

SMILES	aSyn 5UTR act
O=c1c2c3nc4ccccc4nc3n(/N=C/c3ccccn3)c2ncn1-c1ccccc1	-238*
COc1ccc(N/C=C\C(=O)c2ccc(C)cc2)cc1OC	-84*
Fc1ccc(Nc2nc3ccccc3s2)cc1	-207*
COc1ccc(Oc2nnnn2-c2ccccc2)cc1	-87*
C/C(=N\NC(=O)c1ccccc1Cl)c1ccccn1	82
N#C/C(=C/c1ccc(N2CCCCCC2)o1)c1cccc(F)c1	-286*
O=C(CSc1cccc[n+]1[O-])c1cc(Cl)ccc1Cl	-87*
COc1ccc(C2=NOC(C(=O)NCc3ccco3)C2)cc1 (stereo not given)	-77*
O=C(NC1CCCCC1)c1cc2ccccc2cc1O	-81*
Cc1cccc(C(=O)Nc2ccc(O)cc2)c1	-98*
O=C(Nc1nc2c(F)cc(F)cc2s1)C1CCN(C(=O)c2ccc(F)cc2)CC1	-162*
Cn1ccc(C(=O)Nc2ccc(Br)cc2Br)n1	-79*
CCc1cc(C=C(Cl)Cl)oc(=O)c1C	-117*
Cc1cc(/C=C2/C(=N)N3C(c4ccccc4)=CSC3=NC2=O)c(C)n1-c1ccccc1	-81*
COc1cccc2sc(N(CCCN(C)C)C(=O)c3ccc(S(=O)(=O)N4CCc5ccccc5C4)cc3)nc12	94
CCC(=O)NC(=S)Nc1ccc(NC(=S)NC(=O)c2ccccc2)cc1	-104*
Cc1nc(-n2[nH]c3c(c2=O)CCCC3)[nH]c(=O)c1Cc1ccccc1	90
Cc1cccnc1NC(=O)NC(=O)c1ccc(C(C)(C)C)s1	-169*
COc1cc(SC)ccc1C(=O)Nc1ncc(Cl)cc1Cl	-91*
Clc1cccc(Nc2nc(-c3ccncc3)cs2)c1	-159*
[N-]=[N+]=CC(=O)C(O)(c1ccccc1)C(Cl)c1ccccc1 (stereo not given)	47
COc1ccc(-c2ccc(SCC(=O)c3cccs3)nn2)cc1	-94*
c1ccc2oc(-c3csc(NCC4CCCO4)n3)cc2c1 (stereo not given)	-110*
O=C(Nc1ccc2oc(-c3ccccc3)nc2c1)c1cccnc1	-161*
COc1ccc(C(=O)Nc2ccccc2C(=O)Nc2cccc(C)n2)cc1	-86*
SMILES	aSyn 5UTR act
N=c1scc(-c2ccccc2)n1/N=C/c1ccco1	-220*
Cn1c(SCC(=O)c2ccccc2)nnc1-c1cccs1	-102*
COc1ccc(CC(=O)Nc2ccc(-c3cn4ccccc4n3)cc2)cc1	-124*
O=C(c1cc2ccccc2oc1=O)N(c1ccc(Cl)cc1)C1C=CS(=O)(=O)C1 (stereo not given)	-155*
CC(C)c1ccc(/C=N/N2CCN(c3ccccn3)CC2)cc1	-122*
O=C(NCCC1=CCCCC1)c1cnc2n(c1=O)CCS2	-108*
O=C(NCCc1ccccc1)C(=O)NC1CCCCC1	-105*
Cc1cc(C(=O)COC(=O)c2ccc(Br)o2)c(C)n1C	-112*
Cc1cc(C)nc(Nc2n[nH]c(-c3ccccc3Br)n2)n1	-115*
O=C(NCC1CCCO1)c1cc2c(s1)CCC2 (stereo not given)	-122*
Cc1ccc(C2=NN(S(C)(=O)=O)C(c3ccc4nccnc4c3)C2)cc1 (stereo not given)	-127*
Cc1cccc(NC(=O)CNc2cc(C)ccc2C)c1	-68*
CCOc1ccc(NC(=O)N2CCc3ccccc3C2)cc1	-92*
Cc1ccc(NC(=O)c2ccc(OC(=O)C(C)Oc3ccc(Cl)cc3C)cc2)cc1 (stereo not given)	-128*
Fc1ccccc1/C=N/Nc1nc(-c2ccccn2)nc2ccccc12	81
Cn1nnnc1SCC(=O)c1ccc2c(c1)OCCO2	-67*
COc1ccccc1CNC(=O)[C@@H]1CCCN1S(=O)(=O)c1ccc(C)cc1	-113*
O=C(c1cc(-c2cccs2)on1)N1CCOCC1	-169*
CCn1cc(Br)c(C(=O)Nc2cccc(Cl)c2)n1	-93*
Cc1ccc2nc(-c3cccc(NC(=O)c4ccc5c(c4)OCCO5)c3)oc2c1	-87*
COc1cccc(/C=N/NC(=O)c2cc3cc([N+](=O)[O-])ccc3s2)c1O	107
CCOc1cc(/C=N/NC(=O)Nc2ccccc2)ccc1O	-197*
C/C(=N\NC(=O)c1c(Cl)c(C)nn1C)c1cccc(NC(=O)COc2ccccc2)c1	-80*
O=C(CSc1ccc(-c2nc3ccccc3[nH]2)cn1)Nc1ccc2c(c1)OCCO2	-235*
COc1ccc(NC(=O)/C=C/c2ccccc2)c([N+](=O)[O-])c1	-176*
SMILES	aSyn 5UTR act
O=C(CSc1ncc(-c2ccc(F)cc2)n1Cc1ccco1)Nc1ccc2c(c1)OCO2	-150*
O=C(Nc1cccc(S(=O)(=O)N2CCCCC2)c1)c1ccc([N+](=O)[O-])o1	-268*
O=C(CNC(=O)c1ccco1)Nc1ccc(Cl)cc1	-70*
Cc1cc(/C=C2/NC(=O)N(c3ccccc3)C2=O)c(C)n1-c1cccnc1	-149*
CC(=O)c1ccc(NC(=O)COc2ccccc2C(=O)Nc2ccccc2)cc1	-78*
COc1ccc(NC(=S)NC(=O)/C=C/c2ccco2)cc1	-91*
CN(C)c1ccc(C2Nc3ccccc3C(=O)N2CCCN2CCOCC2)cc1 (stereo not given)	-120*
CCCn1c(O)c(C=Nc2ccccc2)sc1=S	-86*
CC(=O)c1sc(NC(=O)c2cccc(C)c2)nc1C	-131*
CN(C)/C=C/C(=O)c1ccc(-c2ccc(Cl)cc2Cl)o1	-106*
O=C(Cc1cccs1)Nc1nc2c(s1)CCCC2	-97*
COc1cccc(N2C(N)=NC(N)=NC2(C)C)c1	96
CCOC(=O)Nc1nc(-c2ccc(F)cc2F)cs1	-148*
O=C(Nc1ccc(NC(=O)c2ccccc2Br)cc1)c1ccccc1	-84*
CCSc1ncnc2c1sc1nc3c(cc12)COC(C)(C)C3	-123*
COc1ccc(C(=O)NC(=O)Nc2cc(C)ccn2)cc1	72
Cc1ccc(N(C)C(=O)c2ccc3c(Cl)c4c(nc3c2)CCC4)cc1C	-136*
COc1ccccc1CN1CC(C(=O)N2CCCCO2)CCC1=O (stereo not given)	-77*
CSc1ccccc1NC(=O)c1cc2ncc(Br)cn2n1	-182*
COc1ccc(NC(=O)c2ccc3nccnc3c2)cc1	-102*
O=C1c2ccsc2SCCN1Cc1ccccc1	-65*
Cc1ccc(C)c(NC(=S)Nc2ncccc2C)c1	-136*
CCN(CC)c1ccc(CNc2ccc(Br)cn2)cc1	-103*
O=C(NCc1cccnc1)c1ccc([N+](=O)[O-])o1	-117*
Cc1ccn2c(c1)nc(=S)n2C(=O)c1ccccc1	-100*
SMILES	aSyn 5UTR act
CCN(CC)CCN1C(=O)C(=O)/C(=C(/O)c2cnn(-c3ccccc3)c2C)C1c1ccc(C)o1 (stereo not given)	-77*
CN(C)c1ccc(N=Nc2cccc3ccoc23)cc1	-136*
Cc1cc(C(=O)N(C)C)sc1-c1ccccc1	-132*
S=C(NCCc1ccccc1)Nc1ccc(Br)cc1	-126*
CC(C)SCCCCOc1ccc2ccccc2c1	-112*
Cc1occc1C(=O)Nc1ccc2c(c1)CCC2	-188*
Cc1ccc(CNc2ccc3c(c2)ncn3C(C)C)cc1	-144*
COc1cc2[nH]c(C(=O)Nc3ccc(F)cc3)cc2c(OC)c1OC	-229*
O=C(c1ccc(Br)s1)N1CCc2ccccc2C1	-65*
Cc1ccnc(Sc2ccc([N+](=O)[O-])cn2)n1	-72*
Cc1n[nH]c(C)c1CCOc1ccc(C(C)C)cc1	-84*
